From the supplement of paper PMC11732987, “Enantioselective OTUD7B fragment discovery through chemoproteomics screening and high-throughput optimisation” (Communications Chemistry, 2025)

Tests used:
Test in all cases: log2 ratio of Biotin-Ahx-Ub-VS probe labelling (fragment/DMSO); higher = less target engagement (more negative = stronger competition), active = hit call of the paper (q ≤ 0.05, log2 ratio ≤ -1)
Details in all cases: compound concentration: 200 uM; treatment time: 3 h
USP34 = USP34 (UniProt Q70CQ2)
How it was run: (§1)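 Fragment (200 µM) or vehicle was incubated for 3 h with triplicate HEK293T lysate samples of 495 µg, which were then treated with Biotin-Ahx-Ub-VS at 0.5 µM final for 1 h. Labelled DUBs were enriched on NeutrAvidin, digested with LysC and trypsin, and analysed by diaPASEF LC-MS/MS. Values are average log2 fragment/vehicle ratios from an unpaired t-test on global-median-normalised Spectronaut label-free quantities, using proteins with ≥2 unique peptides.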

USP36 = biological target: T1, USP36 (UniProt Q9P275)
T1 sequence (whole entry): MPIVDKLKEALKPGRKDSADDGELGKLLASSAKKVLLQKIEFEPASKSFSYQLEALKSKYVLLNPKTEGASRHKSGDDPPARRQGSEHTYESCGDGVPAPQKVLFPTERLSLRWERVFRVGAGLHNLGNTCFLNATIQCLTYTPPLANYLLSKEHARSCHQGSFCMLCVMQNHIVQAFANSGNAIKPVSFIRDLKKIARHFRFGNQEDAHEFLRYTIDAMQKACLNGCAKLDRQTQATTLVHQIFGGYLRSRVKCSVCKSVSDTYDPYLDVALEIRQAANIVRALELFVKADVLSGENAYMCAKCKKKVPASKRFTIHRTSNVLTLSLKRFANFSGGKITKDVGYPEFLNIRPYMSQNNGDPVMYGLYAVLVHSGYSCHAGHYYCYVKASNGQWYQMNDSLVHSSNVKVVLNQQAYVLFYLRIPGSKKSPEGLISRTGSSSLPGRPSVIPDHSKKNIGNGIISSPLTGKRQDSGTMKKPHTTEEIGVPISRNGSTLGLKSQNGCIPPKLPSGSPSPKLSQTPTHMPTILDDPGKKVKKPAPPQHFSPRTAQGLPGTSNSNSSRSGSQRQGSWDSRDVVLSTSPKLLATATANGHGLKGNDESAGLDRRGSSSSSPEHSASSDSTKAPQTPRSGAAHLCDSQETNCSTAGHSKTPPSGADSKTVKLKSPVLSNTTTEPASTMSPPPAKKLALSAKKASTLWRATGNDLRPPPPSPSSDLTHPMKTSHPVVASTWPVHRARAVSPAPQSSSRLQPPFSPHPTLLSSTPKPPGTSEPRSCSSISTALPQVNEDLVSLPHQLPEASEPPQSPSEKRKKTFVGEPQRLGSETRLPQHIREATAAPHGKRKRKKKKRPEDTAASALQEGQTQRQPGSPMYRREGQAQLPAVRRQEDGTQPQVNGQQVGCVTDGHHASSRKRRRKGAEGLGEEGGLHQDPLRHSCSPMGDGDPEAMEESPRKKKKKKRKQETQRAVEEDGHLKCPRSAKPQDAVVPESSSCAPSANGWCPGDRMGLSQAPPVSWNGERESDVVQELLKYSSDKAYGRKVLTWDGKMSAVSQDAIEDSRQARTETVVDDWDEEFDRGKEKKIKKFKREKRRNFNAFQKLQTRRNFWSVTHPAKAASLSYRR
How it was run: as §1

USP38 = biological target: T2, USP38 (UniProt Q8NB14)
T2 sequence (whole entry): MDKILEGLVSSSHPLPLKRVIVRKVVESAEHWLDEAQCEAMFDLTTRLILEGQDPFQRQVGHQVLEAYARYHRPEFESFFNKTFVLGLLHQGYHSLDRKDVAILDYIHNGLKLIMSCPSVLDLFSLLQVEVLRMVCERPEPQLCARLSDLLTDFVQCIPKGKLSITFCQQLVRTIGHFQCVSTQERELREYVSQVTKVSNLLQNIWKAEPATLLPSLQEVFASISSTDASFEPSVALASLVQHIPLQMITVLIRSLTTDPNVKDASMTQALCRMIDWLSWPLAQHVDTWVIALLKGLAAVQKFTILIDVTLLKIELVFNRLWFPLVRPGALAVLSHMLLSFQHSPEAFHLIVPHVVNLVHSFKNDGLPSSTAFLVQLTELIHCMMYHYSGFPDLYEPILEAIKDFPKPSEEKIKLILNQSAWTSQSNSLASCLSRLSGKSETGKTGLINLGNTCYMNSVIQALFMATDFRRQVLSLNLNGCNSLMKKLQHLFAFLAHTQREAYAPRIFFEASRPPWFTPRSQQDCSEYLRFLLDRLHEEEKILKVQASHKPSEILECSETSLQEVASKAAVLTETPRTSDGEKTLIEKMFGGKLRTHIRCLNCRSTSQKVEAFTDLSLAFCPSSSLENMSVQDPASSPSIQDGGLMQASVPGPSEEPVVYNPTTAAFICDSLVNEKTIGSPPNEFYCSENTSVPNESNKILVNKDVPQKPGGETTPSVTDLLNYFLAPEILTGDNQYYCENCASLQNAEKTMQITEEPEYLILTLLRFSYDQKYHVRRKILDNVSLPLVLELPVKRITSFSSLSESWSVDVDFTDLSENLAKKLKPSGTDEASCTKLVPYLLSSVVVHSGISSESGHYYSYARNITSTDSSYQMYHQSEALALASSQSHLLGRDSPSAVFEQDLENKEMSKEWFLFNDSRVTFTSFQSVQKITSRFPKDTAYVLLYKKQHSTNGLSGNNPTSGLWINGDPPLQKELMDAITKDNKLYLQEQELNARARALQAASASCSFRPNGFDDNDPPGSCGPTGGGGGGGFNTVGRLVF
How it was run: as §1

USP39 = biological target: T3, USP39 (UniProt Q53GS9)
T3 sequence (whole entry): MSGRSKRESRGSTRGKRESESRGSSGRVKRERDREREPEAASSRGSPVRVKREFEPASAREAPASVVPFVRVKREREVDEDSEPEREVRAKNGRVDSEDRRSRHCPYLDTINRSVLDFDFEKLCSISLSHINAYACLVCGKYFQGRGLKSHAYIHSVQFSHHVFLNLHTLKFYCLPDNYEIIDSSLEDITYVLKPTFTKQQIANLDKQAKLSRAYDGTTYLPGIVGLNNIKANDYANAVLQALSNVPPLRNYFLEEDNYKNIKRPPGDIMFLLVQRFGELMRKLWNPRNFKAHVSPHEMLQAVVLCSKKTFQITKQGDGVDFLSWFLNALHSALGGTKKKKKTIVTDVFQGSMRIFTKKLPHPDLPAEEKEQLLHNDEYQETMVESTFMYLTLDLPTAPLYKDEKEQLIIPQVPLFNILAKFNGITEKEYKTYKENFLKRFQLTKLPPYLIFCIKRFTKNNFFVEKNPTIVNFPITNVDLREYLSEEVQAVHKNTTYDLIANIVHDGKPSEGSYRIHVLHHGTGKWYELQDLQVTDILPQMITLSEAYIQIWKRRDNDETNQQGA
How it was run: as §1

USP4 = biological target: T4, USP4 (UniProt Q13107)
T4 sequence (whole entry): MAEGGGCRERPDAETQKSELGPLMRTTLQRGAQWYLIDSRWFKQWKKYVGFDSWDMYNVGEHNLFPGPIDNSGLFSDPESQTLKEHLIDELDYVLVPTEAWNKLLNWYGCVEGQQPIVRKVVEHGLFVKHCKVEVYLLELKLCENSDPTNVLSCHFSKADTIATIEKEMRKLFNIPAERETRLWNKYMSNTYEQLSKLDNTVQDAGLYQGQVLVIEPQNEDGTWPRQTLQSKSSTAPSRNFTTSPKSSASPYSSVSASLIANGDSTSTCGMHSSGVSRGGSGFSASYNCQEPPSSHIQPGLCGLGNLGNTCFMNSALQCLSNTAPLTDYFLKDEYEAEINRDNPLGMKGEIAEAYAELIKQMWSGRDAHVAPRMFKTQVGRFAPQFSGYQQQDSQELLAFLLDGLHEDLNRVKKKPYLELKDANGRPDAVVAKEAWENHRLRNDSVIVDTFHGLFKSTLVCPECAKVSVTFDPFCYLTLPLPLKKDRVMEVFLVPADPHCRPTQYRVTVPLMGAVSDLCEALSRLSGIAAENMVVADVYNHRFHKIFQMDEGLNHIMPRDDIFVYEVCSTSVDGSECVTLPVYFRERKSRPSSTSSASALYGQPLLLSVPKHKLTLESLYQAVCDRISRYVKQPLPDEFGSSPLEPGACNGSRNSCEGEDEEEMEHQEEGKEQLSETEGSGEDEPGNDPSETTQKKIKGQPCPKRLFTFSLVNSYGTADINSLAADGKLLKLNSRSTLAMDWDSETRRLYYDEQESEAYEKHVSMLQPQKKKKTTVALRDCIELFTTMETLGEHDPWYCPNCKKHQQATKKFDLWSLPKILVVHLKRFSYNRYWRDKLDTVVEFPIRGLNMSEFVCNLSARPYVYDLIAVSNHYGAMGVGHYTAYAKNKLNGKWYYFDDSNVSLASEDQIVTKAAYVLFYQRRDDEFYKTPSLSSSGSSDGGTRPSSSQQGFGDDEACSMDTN
How it was run: as §1

Measured: log2 ratio of Biotin-Ahx-Ub-VS probe labelling

Chain of USP34 (Q70CQ2 whole entry, the tested form may be a part): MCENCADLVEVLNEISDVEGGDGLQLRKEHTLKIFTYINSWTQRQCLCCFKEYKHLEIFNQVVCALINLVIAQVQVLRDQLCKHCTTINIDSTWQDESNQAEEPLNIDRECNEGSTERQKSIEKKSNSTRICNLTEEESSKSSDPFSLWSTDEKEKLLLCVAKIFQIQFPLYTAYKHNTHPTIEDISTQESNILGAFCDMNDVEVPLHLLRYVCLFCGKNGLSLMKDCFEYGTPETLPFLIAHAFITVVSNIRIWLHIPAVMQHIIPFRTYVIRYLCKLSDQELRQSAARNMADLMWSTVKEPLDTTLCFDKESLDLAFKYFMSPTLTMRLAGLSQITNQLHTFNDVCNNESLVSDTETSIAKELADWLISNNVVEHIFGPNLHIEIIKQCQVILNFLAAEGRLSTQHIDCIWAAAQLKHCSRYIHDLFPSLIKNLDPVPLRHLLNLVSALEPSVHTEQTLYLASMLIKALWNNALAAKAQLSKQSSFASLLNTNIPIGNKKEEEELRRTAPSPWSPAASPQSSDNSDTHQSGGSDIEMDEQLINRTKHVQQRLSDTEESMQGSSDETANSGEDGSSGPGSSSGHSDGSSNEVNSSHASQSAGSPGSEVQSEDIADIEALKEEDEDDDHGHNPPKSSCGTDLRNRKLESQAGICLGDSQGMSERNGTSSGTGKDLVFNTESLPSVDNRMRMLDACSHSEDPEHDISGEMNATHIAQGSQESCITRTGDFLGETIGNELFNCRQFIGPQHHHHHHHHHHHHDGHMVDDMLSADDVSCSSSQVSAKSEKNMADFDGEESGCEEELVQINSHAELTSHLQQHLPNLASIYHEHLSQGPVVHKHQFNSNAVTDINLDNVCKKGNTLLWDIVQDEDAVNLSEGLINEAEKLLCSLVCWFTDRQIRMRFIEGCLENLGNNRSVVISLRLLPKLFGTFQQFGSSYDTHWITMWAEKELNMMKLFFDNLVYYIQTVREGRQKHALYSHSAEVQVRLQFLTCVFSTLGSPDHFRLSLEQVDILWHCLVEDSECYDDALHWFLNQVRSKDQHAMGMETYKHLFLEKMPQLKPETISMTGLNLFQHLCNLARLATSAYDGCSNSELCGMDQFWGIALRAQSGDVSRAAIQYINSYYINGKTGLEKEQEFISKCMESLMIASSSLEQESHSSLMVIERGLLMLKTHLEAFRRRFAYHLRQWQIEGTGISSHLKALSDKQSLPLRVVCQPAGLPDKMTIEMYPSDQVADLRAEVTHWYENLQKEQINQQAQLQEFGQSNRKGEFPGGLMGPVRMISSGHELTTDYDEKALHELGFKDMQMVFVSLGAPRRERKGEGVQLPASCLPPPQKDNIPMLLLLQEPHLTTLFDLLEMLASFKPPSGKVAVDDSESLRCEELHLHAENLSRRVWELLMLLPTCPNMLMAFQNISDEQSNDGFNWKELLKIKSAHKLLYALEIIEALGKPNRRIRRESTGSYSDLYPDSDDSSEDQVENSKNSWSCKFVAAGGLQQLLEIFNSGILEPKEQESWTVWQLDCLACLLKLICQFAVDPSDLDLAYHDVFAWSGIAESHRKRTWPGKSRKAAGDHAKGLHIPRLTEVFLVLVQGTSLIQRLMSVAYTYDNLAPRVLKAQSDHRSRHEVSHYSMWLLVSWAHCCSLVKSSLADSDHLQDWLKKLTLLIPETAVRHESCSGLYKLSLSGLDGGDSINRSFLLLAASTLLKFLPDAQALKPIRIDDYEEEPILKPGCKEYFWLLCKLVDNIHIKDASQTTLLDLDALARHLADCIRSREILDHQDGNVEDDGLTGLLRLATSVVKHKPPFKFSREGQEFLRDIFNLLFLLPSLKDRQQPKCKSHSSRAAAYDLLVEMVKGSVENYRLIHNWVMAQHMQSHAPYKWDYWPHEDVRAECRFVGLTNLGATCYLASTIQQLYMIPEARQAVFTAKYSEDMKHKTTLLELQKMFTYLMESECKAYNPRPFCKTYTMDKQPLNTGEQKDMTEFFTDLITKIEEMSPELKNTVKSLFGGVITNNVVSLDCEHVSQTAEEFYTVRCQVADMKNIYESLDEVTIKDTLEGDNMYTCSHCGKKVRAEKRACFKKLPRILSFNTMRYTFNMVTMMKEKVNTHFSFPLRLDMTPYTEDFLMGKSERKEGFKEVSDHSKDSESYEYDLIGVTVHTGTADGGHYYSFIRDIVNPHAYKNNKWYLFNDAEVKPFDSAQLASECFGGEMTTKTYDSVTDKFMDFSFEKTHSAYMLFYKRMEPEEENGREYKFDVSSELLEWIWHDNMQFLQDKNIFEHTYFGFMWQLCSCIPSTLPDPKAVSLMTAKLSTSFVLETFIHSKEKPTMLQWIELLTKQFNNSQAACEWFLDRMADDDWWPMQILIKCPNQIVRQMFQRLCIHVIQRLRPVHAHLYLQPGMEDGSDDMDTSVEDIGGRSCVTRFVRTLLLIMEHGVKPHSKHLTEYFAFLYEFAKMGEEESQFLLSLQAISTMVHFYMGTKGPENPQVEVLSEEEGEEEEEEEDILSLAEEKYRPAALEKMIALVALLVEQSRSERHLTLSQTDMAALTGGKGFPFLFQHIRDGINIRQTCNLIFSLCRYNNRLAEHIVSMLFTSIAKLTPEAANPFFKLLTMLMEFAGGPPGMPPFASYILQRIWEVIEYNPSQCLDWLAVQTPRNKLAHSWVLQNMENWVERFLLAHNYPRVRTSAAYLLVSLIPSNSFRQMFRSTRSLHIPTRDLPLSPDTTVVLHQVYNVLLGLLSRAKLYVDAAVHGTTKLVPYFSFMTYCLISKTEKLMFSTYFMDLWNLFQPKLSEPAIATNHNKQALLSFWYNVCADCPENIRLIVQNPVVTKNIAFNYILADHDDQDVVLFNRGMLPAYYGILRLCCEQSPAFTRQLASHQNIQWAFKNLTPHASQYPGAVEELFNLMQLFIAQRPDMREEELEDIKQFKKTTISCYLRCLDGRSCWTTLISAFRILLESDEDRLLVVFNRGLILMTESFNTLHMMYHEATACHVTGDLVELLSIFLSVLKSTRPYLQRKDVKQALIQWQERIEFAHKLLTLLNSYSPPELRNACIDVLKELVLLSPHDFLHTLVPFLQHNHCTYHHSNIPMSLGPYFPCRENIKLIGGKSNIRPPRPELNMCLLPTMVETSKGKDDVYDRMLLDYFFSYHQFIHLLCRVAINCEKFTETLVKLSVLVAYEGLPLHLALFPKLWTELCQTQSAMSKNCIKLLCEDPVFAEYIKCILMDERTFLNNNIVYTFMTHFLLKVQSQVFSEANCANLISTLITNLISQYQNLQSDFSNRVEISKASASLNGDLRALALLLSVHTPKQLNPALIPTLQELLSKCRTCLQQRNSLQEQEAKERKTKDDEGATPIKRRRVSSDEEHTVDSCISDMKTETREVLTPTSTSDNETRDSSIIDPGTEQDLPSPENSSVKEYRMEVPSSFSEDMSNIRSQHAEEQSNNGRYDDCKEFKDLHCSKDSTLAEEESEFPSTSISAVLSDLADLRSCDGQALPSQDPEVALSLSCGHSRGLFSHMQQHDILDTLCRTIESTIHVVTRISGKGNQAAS

N#Cc1ccccc1N1CCN(C(=O)CCl)CC1
inactive: USP34 -0.549 | USP36 -0.232 | USP38 -0.312 | USP39 0.399 | USP4 -0.61
